Test results taken from PubChem BioAssay.
Activity calls are given as the source filed them.

How the values were obtained:
[1] = test system: Plasmodium falciparum Sir2 (PF13_0152, Sir2A); experiment: Plasmodium falciparum Sir2A binding compounds – biochemical, small-molecule microarray, 635 nm fluorescence, primary screen (AID 1098); settings: fluorescence 635 nm, higher = more signal;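 further: score merges spot fluorescence intensity with its signal-to-noise ratio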
[2] = probe aDKK1 binding to arrayed compounds – biochemical, biotinylated probe, 635/667 nm fluorescence, primary screen (AID 1099); settings: small-molecule microarray, higher = more signal;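 further: score merges 667nm spot fluorescence with signal to noise across triplicate slides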
[3] = probe aCHRDL2 binding to arrayed compounds – biochemical, biotinylated probe, 635/667 nm fluorescence, primary screen (AID 1100); settings: small-molecule microarray, higher = more signal
[4] = change in splice reporter luminescence, either direction, cell-based, HEK293, spliceosome inhibition project, primary screen (AID 1101); settings: HEK293 splicing luciferase reporter, 24 h, higher = more signal, called active from +8 up or from −8 down;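 further: HEK293 cells carrying a splicing-competent luciferase reporter gene; test concentration not given here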
[5] = target: Fibroblast growth factor 10 (Homo sapiens) (UniProt O15520); experiment: compounds binding fibroblast growth factor 10 – biochemical, small-molecule microarray, 635 nm fluorescence, primary screen (AID 1102); settings: FGF10 binding, fluorescence 635 nm, higher = more signal
Chain of Fibroblast growth factor 10 (Homo sapiens) (O15520 whole entry, looked up): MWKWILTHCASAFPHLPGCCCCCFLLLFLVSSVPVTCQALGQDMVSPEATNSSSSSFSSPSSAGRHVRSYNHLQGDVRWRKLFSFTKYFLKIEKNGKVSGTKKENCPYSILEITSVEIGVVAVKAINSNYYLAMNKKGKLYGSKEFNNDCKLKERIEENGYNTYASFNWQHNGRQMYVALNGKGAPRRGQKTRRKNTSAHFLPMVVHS

[6] = test system: glycogen synthase kinase-3 (GSK3A per assay name; protocol says GSK3B); experiment: compounds binding glycogen synthase kinase-3 – biochemical, small-molecule microarray, 635 nm fluorescence, GSK3A, primary screen (AID 1103); settings: fluorescence 635 nm, higher = more signal; further: the record names both GSK3A and GSK3B
[7] = target: Epidermal growth factor receptor (Homo sapiens) (UniProt P00533); experiment: compounds binding epidermal growth factor receptor – biochemical, small-molecule microarray, 635 nm fluorescence, primary screen (AID 1104); settings: EGFR binding, higher = more signal;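 further: score merges 667 nm emission intensity with spot signal to noise over triplicate slides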
Chain of Epidermal growth factor receptor (Homo sapiens) (P00533 whole entry, looked up): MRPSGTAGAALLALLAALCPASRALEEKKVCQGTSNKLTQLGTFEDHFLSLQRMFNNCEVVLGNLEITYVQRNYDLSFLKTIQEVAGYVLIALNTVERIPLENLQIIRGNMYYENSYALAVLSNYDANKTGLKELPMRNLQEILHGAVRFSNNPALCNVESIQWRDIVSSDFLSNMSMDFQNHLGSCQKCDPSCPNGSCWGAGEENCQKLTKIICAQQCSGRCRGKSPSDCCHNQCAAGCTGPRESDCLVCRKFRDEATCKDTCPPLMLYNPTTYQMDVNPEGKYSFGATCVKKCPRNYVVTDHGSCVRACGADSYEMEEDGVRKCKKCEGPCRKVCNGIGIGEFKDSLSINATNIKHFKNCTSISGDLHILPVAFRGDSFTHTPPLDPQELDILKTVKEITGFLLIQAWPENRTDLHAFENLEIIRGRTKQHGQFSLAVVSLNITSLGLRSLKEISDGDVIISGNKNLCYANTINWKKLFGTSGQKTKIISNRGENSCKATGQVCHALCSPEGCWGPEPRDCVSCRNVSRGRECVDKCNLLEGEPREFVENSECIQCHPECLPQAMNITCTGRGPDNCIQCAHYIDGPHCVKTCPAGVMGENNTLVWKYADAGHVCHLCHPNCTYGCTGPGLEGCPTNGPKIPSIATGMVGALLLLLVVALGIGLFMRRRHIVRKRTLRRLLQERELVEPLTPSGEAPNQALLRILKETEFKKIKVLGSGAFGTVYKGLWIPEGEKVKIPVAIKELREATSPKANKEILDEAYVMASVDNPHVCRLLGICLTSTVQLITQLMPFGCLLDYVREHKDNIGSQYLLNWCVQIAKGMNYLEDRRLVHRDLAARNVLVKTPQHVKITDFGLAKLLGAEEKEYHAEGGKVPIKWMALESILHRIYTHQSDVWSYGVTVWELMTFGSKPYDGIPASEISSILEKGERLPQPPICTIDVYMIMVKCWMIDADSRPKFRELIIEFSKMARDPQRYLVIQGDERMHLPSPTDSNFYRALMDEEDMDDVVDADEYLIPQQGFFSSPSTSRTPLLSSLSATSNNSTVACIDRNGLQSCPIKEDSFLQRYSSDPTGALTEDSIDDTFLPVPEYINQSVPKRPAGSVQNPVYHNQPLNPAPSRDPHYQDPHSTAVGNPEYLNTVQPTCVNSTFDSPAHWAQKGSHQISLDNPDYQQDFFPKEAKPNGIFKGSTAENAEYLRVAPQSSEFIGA

[8] = target: Follistatin-related protein 3 (Homo sapiens) (UniProt O95633); experiment: compounds binding follistatin-related protein 3 – biochemical, small-molecule microarray, 635 nm fluorescence, primary screen (AID 1105); settings: FSTL3 binding, higher = more signal;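 further: score merges emission near 667 nm and signal to noise per printed spot across three slides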
Chain of Follistatin-related protein 3 (Homo sapiens) (O95633 whole entry, looked up): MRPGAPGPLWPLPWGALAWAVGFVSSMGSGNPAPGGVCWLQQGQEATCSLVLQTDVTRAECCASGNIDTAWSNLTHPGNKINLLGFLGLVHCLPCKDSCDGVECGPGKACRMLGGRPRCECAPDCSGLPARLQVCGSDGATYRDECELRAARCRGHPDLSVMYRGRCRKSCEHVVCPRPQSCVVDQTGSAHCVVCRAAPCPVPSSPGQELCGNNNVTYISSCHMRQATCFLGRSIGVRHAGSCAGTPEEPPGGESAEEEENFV

[9] = target: Dickkopf-related protein 1 (Homo sapiens) (UniProt O94907); experiment: small molecules binding DKK1 protein – biochemical, small-molecule microarray, 635 nm fluorescence scan, primary screen (AID 1106); settings: higher = more signal;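 further: score merges emission near 667 nm with signal to noise over three replicate slides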
Chain of Dickkopf-related protein 1 (Homo sapiens) (O94907 whole entry, looked up): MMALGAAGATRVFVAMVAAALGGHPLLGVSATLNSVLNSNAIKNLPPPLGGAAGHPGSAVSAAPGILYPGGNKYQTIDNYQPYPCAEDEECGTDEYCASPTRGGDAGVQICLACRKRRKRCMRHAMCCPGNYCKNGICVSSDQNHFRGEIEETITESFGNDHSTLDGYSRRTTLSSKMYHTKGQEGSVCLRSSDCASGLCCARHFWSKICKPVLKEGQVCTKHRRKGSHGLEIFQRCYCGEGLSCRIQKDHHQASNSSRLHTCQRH

[10] = test system: Inhibin beta A chain (activin A); experiment: small molecules binding activin A – biochemical, small-molecule microarray, 635 nm fluorescence scan, primary screen (AID 1107); settings: INHBA, higher = more signal;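 further: mouse activin A protein probed at 4.33 µg/mL on printed slides; score merges bound-protein fluorescence near 667 nm with spot signal-to-noise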
[11] = test system: Human papillomavirus type 1a protein E7 (residues 44-93); experiment: small molecules binding HPV E7 44-93 – biochemical, small-molecule microarray, residues 44-93, 635 nm fluorescence, primary screen (AID 1108); settings: fluorescence 635 nm, higher = more signal;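 further: E7 fragment applied at 1 µg/mL in TBST for 1 h at 4 C; score combines spot fluorescence with its signal to noise ratio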
[12] = hepatitis C replication reporter changes, two-sided – Huh7 cells, luciferase reporter, HCV replication inhibitor project, primary screen (AID 1109); settings: Huh7 HCV replicon luciferase reporter, 48 h; higher = more signal;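 further: huh7 hepatoma cells harbouring a luciferase neomycin HCV replicon reporter; luciferase luminescence as measure of HCV replicon replication; test concentration not given here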
[13] = target: Left-right determination factor 2 (Homo sapiens) (UniProt O00292); experiment: small molecules binding LEFTY2 protein – biochemical, small-molecule microarray, 635 nm fluorescence scan, primary screen (AID 1110); settings: higher = more signal
Chain of Left-right determination factor 2 (Homo sapiens) (O00292 whole entry, looked up): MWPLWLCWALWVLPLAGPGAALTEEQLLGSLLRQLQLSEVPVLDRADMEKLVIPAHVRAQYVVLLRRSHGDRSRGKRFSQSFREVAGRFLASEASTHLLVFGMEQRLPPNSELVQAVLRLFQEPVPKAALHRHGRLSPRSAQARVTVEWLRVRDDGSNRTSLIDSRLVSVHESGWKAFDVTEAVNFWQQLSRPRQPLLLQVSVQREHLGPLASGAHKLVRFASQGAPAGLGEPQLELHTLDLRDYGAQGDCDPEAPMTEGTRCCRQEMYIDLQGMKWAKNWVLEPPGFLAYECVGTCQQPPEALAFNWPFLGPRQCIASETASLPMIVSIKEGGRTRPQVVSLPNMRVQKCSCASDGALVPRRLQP

[14] = target: Calmodulin-1 (Homo sapiens) (UniProt P0DP23); experiment: small molecules binding calmodulin-1 with EGTA – biochemical, small-molecule microarray, Cy5-labelled CALM1, profiling panel (AID 1111); settings: Cy5-CALM1 binding fluorescence, higher = more signal;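 further: labelled calmodulin applied in Tris saline Tween buffer holding calcium plus EGTA and DTT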
[15] = target: Calmodulin-1 (Homo sapiens) (UniProt P0DP23); experiment: small molecules binding Ca-loaded calmodulin-1 – biochemical, small-molecule microarray, Cy5-labelled CALM1, plus calcium, artefact control for SMM control-protein annotation, profiling panel (AID 1112); settings: Cy5-CALM1 binding fluorescence, higher = more signal;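 further: score merges spot fluorescence with signal to noise from triplicate slides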
[16] = probe aWnt5a binding to arrayed compounds – biochemical, biotinylated probe, 635/667 nm fluorescence, primary screen (AID 1113); settings: small-molecule microarray, higher = more signal;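 further: score merges 667 nm fluorescence intensity with signal-to-noise per printed feature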
[17] = probe aShh binding to arrayed compounds – biochemical, biotinylated probe, 635/667 nm fluorescence, primary screen (AID 1114); settings: small-molecule microarray, higher = more signal;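 further: probe is biotin-labelled aShh protein from a stem cell growth factor screen; measures binding of labelled protein to compounds printed on the slide; score merges feature fluorescence at 667 nm with signal-to-noise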
[18] = probe aNog binding to arrayed compounds – biochemical, biotinylated probe, 635/667 nm fluorescence, primary screen (AID 1115); settings: small-molecule microarray, higher = more signal;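 further: probe is biotinylated aNog protein used at 0.15 µg/mL for 1 h at 4 C; z-score combines 667 nm fluorescence of each spot with its signal to noise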
[19] = target: Torsin-1A-interacting protein 1 (Homo sapiens) (UniProt Q5JTV8); experiment: compound microarray binding of lysate hLAP1 – cell lysate, small-molecule microarray, COS7 lysate, 635/667 nm fluorescence, primary screen (AID 1116); settings: 635 nm fluorescence, higher = more signal
Chain of Torsin-1A-interacting protein 1 (Homo sapiens) (Q5JTV8 whole entry, looked up): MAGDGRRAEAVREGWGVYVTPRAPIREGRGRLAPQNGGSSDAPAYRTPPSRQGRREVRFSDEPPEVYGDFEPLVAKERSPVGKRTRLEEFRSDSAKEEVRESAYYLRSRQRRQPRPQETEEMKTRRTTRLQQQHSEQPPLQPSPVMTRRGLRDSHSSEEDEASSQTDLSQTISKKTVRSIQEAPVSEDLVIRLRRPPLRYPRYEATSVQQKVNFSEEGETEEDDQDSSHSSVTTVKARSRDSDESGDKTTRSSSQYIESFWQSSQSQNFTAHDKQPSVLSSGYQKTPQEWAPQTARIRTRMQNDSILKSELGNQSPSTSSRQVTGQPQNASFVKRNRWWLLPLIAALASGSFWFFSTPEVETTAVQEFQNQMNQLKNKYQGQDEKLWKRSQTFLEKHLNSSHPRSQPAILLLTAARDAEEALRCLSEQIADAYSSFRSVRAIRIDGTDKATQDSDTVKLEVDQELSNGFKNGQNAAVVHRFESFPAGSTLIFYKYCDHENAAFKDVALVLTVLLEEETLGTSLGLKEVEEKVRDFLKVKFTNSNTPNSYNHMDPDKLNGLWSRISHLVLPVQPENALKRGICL

[20] = target: Alpha-bungarotoxin (Bungarus multicinctus) (UniProt P60615); experiment: compounds binding labelled alpha-BTX control protein – biochemical, small-molecule microarray, Alexa647 label, 635/667 nm fluorescence, artefact control for SMM control protein annotation, profiling panel (AID 1117); settings: alpha-BTX-A647 binding fluorescence, higher = more signal
Chain of Alpha-bungarotoxin (Bungarus multicinctus) (P60615 whole entry, looked up): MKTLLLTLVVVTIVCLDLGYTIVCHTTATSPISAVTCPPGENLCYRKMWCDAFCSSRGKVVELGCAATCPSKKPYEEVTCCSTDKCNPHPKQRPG

Row | Compound | composite z-score [1] | composite z-score [2] | composite z-score [3] | z-score [4] | composite z-score [5] | composite z-score [6] | composite z-score [7] | composite z-score [8] | composite z-score [9] | composite z-score [10] | composite z-score [11] | z-score [12] | composite z-score [13] | composite z-score [14] | composite z-score [15] | composite z-score [16] | composite z-score [17] | composite z-score [18] | composite z-score [19] | composite z-score [20]
1 | O=C(NCc1ccccc1)c1ccc(Br)cc1[N+](=O)[O-] | 0.333 | -0.261 | -0.47 | 0.628 (inactive) | 0.39 | 0.215 | 0.425 | 0.494 | 0.346 | 0.31 | -0.0303 | -0.3 | 0.61 | 0.216 | 0.321 | -0.0462 | -0.141 | -0.318 | 0.0817 | 1.29
2 | C#C[C@H](O[Si](C#Cc1ccccc1)(C(C)C)C(C)C)c1ccccc1 | 2.08 | -0.156 | 0.104 | -0.647 (inactive) | 0.0189 | -0.75 | -0.765 | -0.643 | -0.854 | 0.0677 | -0.285 | -0.733 | -0.962 | -0.226 | 0.418 | -0.162 | -0.154 | -0.333 | -0.246 | 0.821
3 | C=C(CCCC)/C(=C/C[C@H](OC(=O)c1ccncc1)c1cccc(OCCO)c1)c1cc(C(=O)OC)ccc1OC | 0.169 | -0.166 | -0.0107 | -1.37 (inactive) | 1.04 | 0.174 | -0.218 | 0.611 | 0.347 | 0.868 | 0.799 | -2.61 | 0.385 | 0.267 | -0.784 | 0.0394 | 0.14 | -0.226 | 0.516 | 0.582
4 | CCCCO[C@H]1C[C@H]2C(Br)=C[C@@]1(CO)C(=O)[C@]21CO1 | -0.145 | -0.482 | -1.04 | -1.53 (inactive) | 0.136 | -0.243 | 0.156 | 0.184 | 0.308 | 0.363 | -0.122 | -1.46 | 0.456 | -0.795 | -1.33 | -0.146 | -0.123 | -0.278 | -0.242 | -0.755
5 | O=C1O[C@@H](c2ccccc2)[C@@H](c2ccccc2)N2[C@@H](c3ccccc3OCCO)[C@]3(C(=O)Nc4ccc(C#CC5=CCCCC5)cc43)[C@@H](C(=O)O)[C@H]12 | 1.17 | 0.702 | 0.51 | -2.47 (inactive) | 0.289 | 1.04 | 0.309 | 0.87 | 0.471 | 1.09 | 0.799 | -2.28 | 0.0802 | 1.7 | 0.957 | -0.0539 | 0.13 | 0.0014 | 0.612 | 1.77
6 | C=CC[C@@]1(C(=O)NCC(O)CO)N=C(c2ccc(OCCCO)cc2)O[C@@H]1c1ccccc1CN=[N+]=[N-] (stereo not given in full) | 1.52 | -0.0775 | 1.08 | -0.155 (inactive) | 0.0349 | -1.33 | -0.83 | -0.884 | -1.45 | 0.242 | 1.43 | -1.11 | -1.44 | 0.778 | -0.0262 | -0.119 | 0.261 | 0.824 | 2.6 | 0.0177
7 | NC(=O)[C@H]1[C@@H]2C(=O)O[C@@H](c3ccccc3)[C@@H](c3ccccc3)N2[C@@H](c2ccc(O)cc2)[C@]12C(=O)Nc1ccc(C#CCCO)cc12 | 1.61 | -0.0626 | 0.604 | -0.205 (inactive) | -0.187 | -1.6 | -1.52 | -0.681 | -0.889 | -0.142 | -1.74 | 0.179 | -1.05 | -0.742 | 0.661 | -0.175 | -0.0769 | -0.158 | -0.819 | -1.58
8 | C[C@@H]1NC(=O)CC=C[C@@H](C)[C@@H]2C=C[C@H](O)[C@@H](COC(=O)[C@H](C)NC(=O)CC=C[C@@H](C)[C@@H]3C=C[C@H](O)[C@@H](COC1=O)O3)O2 | 0.231 | -0.555 | -0.925 | -1.61 (inactive) | 0.544 | 0.217 | 0.418 | 0.632 | 0.849 | 0.0277 | 0.0804 | 0.128 | 0.0183 | -0.417 | -0.0969 | -0.172 | -0.426 | -0.134 | -0.166 | -0.64
9 | Cc1ccc(S[C@]2(C(=O)NC3CC3)CC(=O)N(Cc3cc(C(F)(F)F)cc(C(F)(F)F)c3)[C@@H]2c2ccc(CO)cc2)cc1 | 0.259 | -0.212 | 0.0275 | 0.434 (inactive) | 0.295 | 0.57 | 0.196 | 0.811 | 0.245 | 0.709 | 0.892 | -1.17 | 0.267 | -0.125 | -0.493 | -0.175 | -0.174 | -0.491 | -0.0118 | 0.296
10 | O=C1C2C=CC(C(O)C#Cc3ccccc3)N(Nc3ccccc3)C2C(=O)N1c1ccccc1 (stereo not given) | 1.66 | -0.0212 | 0.498 | 0.287 (inactive) | -0.102 | -0.208 | -0.512 | -0.445 | -0.572 | 0.687 | -0.369 | -0.049 | -0.365 | 0.482 | 0.373 | -0.096 | -0.16 | 0.839 | 0.945 | 0.472
11 | CC(C)[Si](OCCCNS(=O)(=O)c1ccc(Br)cc1)(C(C)C)C(C)C | 0.373 | 0.526 | 0.0951 | -0.619 (inactive) | 0.831 | 1.18 | 0.742 | 0.753 | 0.673 | -0.415 | 0.186 | -2.89 | 0.76 | 1.19 | -0.371 | 0.037 | -0.0553 | 0.0379 | 0.928 | -0.249
